Assay results taken from PubChem BioAssay AID588489 (Sanford-Burnham Center for Chemical Genomics, 2011).
Out of some 360,000 compounds screened, about 1,300 (0.36%) were called active. The sample holds actives, similar compounds and a random draw of the others, so the mix is not that of the screen. Cut-off read from the data, not from the text of the source: active = inhibition above about 35% (passing the limit was not always enough); inactive = the rest.

The compounds below were run against Polyadenylate-binding protein 1 (Homo sapiens) (UniProt P11940) (assay: inhibitors of PABP1 MLLE–PAM2 peptide binding, primary screen, biochemical, fluorescence polarization, FITC-PAM2, GST-MLLE (AID 588489;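 note: plate controls were DMSO wells with GST-MLLE for no effect and wells lacking GST-MLLE protein for full effect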)). Conditions: at 20 µM, hits give high values.
Polyadenylate-binding protein 1 (Homo sapiens), sequence (P11940 whole entry, looked up): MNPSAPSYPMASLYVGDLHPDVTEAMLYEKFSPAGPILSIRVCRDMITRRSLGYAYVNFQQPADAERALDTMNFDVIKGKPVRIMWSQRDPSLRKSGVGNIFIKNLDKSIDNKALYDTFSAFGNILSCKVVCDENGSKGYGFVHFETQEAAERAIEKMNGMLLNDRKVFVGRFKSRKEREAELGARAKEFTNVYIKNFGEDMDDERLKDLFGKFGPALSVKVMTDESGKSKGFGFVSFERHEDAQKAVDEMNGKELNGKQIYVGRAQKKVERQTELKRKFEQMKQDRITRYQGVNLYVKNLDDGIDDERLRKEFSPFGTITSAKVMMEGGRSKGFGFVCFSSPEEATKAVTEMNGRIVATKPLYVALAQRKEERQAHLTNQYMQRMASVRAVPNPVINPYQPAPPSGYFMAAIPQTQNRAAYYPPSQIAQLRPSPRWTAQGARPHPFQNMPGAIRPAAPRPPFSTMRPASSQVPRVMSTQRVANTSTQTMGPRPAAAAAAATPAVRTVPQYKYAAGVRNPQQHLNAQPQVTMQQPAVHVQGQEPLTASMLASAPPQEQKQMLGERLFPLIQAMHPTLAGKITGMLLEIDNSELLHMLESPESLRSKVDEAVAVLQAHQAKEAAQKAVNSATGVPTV

inhibition, inactive:
COc1cccc(Nc2ncccc2C(=O)O)c1 8.54%, O=C(CC12CC3CC(CC(C3)C1)C2)Nc1ccc2c(c1)COC2=O 10.3%, COc1cccc(-n2c(=S)sc3c(=O)n(-c4ccccc4OC)c(SCC4OCCO4)nc32)c1 -1.94%, O=C(CC1CCCCC1)NCc1ccco1 2.87%, CC(C)=CCN1CCN(Cc2cc3ccccc3[nH]2)CC1CCO (stereo unspecified) -5.44%, CC(NC(=O)Nc1ccccc1)C(c1cccs1)N1CCN(c2ccccc2)CC1 (stereo unspecified) -4.15%, O=C1[C@@H](c2ccccc2)[C@@H](c2ccccc2)N1c1cccnc1 -0.26%, N#Cc1ccc(C2=CC(=O)C[C@H](c3ccc(Cl)cc3)C2)cc1 6.39%, CC(Sc1ccc(S(=O)(=O)N2CCN(C)CC2)cn1)C(=O)NC1CCCC(C)C1C (stereo unspecified) -9.12%, CCN1C(=O)[C@H]2[C@@H](c3ccc(-c4ccc(OC)cc4)cc3)N[C@@](Cc3ccccc3)(C(=O)OC)[C@H]2C1=O -0.71%, CC(C)N(c1ccccc1)c1ncnc(NCCC(=O)O)c1[N+](=O)[O-] -7.92%, NS(=O)(=O)c1ccc(CCNC(=O)c2ccc([N+](=O)[O-])cc2[N+](=O)[O-])cc1 5.05%, Cc1ccc(N/N=C2\COC(C)(C)CC2=O)cc1 -0.27%, COc1cc(NC(=O)Nc2ccc(C)cc2)cc([N+](=O)[O-])c1 -3.48%, Cc1cccc(-n2nc3c(c2NC(=O)c2cc4ccccc4o2)CS(=O)(=O)C3)c1 2.88%, CC(=O)Nc1ccc(N2C(=O)CC(Sc3nccc(C)n3)C2=O)cc1 (stereo unspecified) 20.5%, CC1COc2ccccc2N1C(=O)c1ccc(F)cc1 (stereo unspecified) -13.6%, Cc1nc(N2CCCC2C(=O)O)c2oc3ccccc3c2n1 (stereo unspecified) 2.41%, O=S(=O)(c1cccc(Cn2nnc(-c3ccc(F)cc3)n2)c1)N1CCOCC1 -5.3%, CCCCC(=O)NC(c1ccc(OC)c(OC)c1)c1ccc2cccnc2c1O (stereo unspecified) 5.41%, C=CCC(NCCCO)c1cccc(OC)c1OC (stereo unspecified) 9.54%

inhibition, active:
COc1ccc(Nc2cc(Cl)ccc2C(=O)O)cn1 41.8%, Cc1ccccc1NC(=O)CSC(=O)c1ccccc1 44.4%, CCc1c(O)nc(SCC(=O)Nc2ccccc2)n(C(C)CC)c1=O (stereo unspecified) 48%, COCCOC(=O)c1sc(=S)n(CCOC)c1N 49.3%, COc1cccc(NC(=O)CN(C)C(=O)CSC(=S)N2CCCC2)c1 40.8%
